Measurements as given in the supplement of paper PMC10849652.
The full data set covers some 7,900 targets. This sample favours those with a hit. About 0.6% of all pairs of compound and target were hits.

How the values were obtained:
Test in all cases: log2 fold change, soluble protein after heating vs DMSO (PISA); higher = thermal stabilisation; K562 cells, 10 uM, 30 min; active = over 0.2 and 3.5 SD of the protein, either way, in both replicates (recomputed)
[1] = compound: CC[C@@H]1C(=O)N(C)c2cnc(Nc3ccc(C(=O)NC4CCN(C)CC4)cc3OC)nc2N1C1CCCC1
Method in brief: (§1)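 K562 cells (2×10^6 cells/mL) were treated with 10 μM compound for 30 min, and aliquots were heated for 3 min over 48°C-58°C. Pooled aliquots were extracted in PBS with 0.5% NP-40 at 4°C, and the supernatant after 21,000xg for 90 min was measured by TMTpro 16plex LC-MS/MS with channel sums equalised. Reported thermal stability, relative to control samples and from duplicates, is a log2 fold change.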

volasertib = compound: CC[C@@H]1C(=O)N(C)c2cnc(Nc3ccc(C(=O)N[C@H]4CC[C@H](N5CCN(CC6CC6)CC5)CC4)cc3OC)nc2N1C(C)C [volasertib]
Method in brief: as §1

[2] = compound: CC[C@H](C)N1C=C(C2=C(C=C(C=C21)C3=CN=C(C=C3)N4CCNCC4)C(=O)NCC5=C(C=C(NC5=O)C)C)C
Method in brief: as §1

epoxomicin = compound: CC[C@H](C)[C@@H](C(=O)N[C@@H]([C@@H](C)O)C(=O)N[C@@H](CC(C)C)C(=O)[C@]1(CO1)C)NC(=O)[C@H]([C@@H](C)CC)N(C)C(=O)C [epoxomicin]
Method in brief: as §1

[3] = compound: CCn1c(C(=O)N(C2CC2)C2CC2)cc2c3c(ncn3C)c(Nc3cc(C)n(C)n3)nc21
Method in brief: as §1

[4] = compound: CCn1cc(-c2ccnc3[nH]c(-c4cccc(CN(C)C)c4)cc23)c(-c2ccc(NC(=O)N(C)C)cc2)n1
Method in brief: as §1

[5] = compound: CN(C)CC(=O)Nc1ccc2[nH]c(=O)c3ccccc3c2c1
Method in brief: as §1

rosiglitazone = compound: CN(CCOC1=CC=C(C=C1)C[C@H]2C(=O)NC(=O)S2)C3=CC=CC=N3 (racemic) [rosiglitazone]
Method in brief: as §1

[6] = compound: CN1C2=C(C3=C1C(=O)N(N=C3)CC4=CC(=CC=C4)N)SC(=C2)S(=O)C
Method in brief: as §1

[7] = compound: CN1CCC(CNc2ccc3ncc(-c4cccc(OC(F)(F)F)c4)n3n2)CC1
Method in brief: as §1

saracatinib = compound: CN1CCN(CCOc2cc(OC3CCOCC3)c3c(Nc4c(Cl)ccc5c4OCO5)ncnc3c2)CC1 [saracatinib]
Method in brief: as §1

sotrastaurin = compound: CN1CCN(c2nc(C3=C(c4c[nH]c5ccccc45)C(=O)NC3=O)c3ccccc3n2)CC1 [sotrastaurin]
Method in brief: as §1

alvocidib = compound: CN1CC[C@H](c2c(O)cc(O)c3c(=O)cc(-c4ccccc4Cl)oc23)[C@H](O)C1 [alvocidib]
Method in brief: as §1

Tubastatin A = compound: CN1CCc2c(c3ccccc3n2Cc2ccc(C(=O)NO)cc2)C1 [Tubastatin A]
Method in brief: as §1

[8] = compound: CNC(=O)C1=CC=CC=C1NC2=NC(=NC=C2Cl)NC3=C(C=C(C=C3)N4CCOCC4)OC
Method in brief: as §1

defactinib = compound: CNC(=O)c1ccc(Nc2ncc(C(F)(F)F)c(NCc3nccnc3N(C)S(C)(=O)=O)n2)cc1 [defactinib]
Method in brief: as §1

rucaparib = compound: CNCc1ccc(-c2[nH]c3cc(F)cc4c3c2CCNC4=O)cc1 [rucaparib]
Method in brief: as §1

[9] = compound: CNc1nc(-c2ccc3c(N)n[nH]c3c2)cc(N2C[C@@H](C(=O)NC3CCCCC3)CC[C@H]2C)n1
Method in brief: as §1

encorafenib = compound: COC(=O)N[C@@H](C)CNc1nccc(-c2cn(C(C)C)nc2-c2cc(Cl)cc(NS(C)(=O)=O)c2F)n1 [encorafenib]
Method in brief: as §1

[10] = compound: COC(=O)[C@H](CCSC)NC(=O)C1=C(C=C(C=C1)NC[C@H](CS)N)C2=CC=CC=C2
Method in brief: as §1

Sequence of UniProt P0CAP2 (P0CAP2 whole entry, looked up): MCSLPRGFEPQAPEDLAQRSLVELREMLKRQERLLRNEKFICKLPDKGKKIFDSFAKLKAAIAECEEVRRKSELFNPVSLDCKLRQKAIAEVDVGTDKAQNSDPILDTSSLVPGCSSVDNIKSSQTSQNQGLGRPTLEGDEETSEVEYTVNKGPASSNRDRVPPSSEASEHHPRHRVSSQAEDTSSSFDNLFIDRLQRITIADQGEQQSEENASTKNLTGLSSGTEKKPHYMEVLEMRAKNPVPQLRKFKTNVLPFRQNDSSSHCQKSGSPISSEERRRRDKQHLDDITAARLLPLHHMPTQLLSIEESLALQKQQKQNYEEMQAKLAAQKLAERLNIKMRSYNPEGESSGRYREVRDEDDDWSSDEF
Sequence of UniProt O43395 (O43395 whole entry, looked up): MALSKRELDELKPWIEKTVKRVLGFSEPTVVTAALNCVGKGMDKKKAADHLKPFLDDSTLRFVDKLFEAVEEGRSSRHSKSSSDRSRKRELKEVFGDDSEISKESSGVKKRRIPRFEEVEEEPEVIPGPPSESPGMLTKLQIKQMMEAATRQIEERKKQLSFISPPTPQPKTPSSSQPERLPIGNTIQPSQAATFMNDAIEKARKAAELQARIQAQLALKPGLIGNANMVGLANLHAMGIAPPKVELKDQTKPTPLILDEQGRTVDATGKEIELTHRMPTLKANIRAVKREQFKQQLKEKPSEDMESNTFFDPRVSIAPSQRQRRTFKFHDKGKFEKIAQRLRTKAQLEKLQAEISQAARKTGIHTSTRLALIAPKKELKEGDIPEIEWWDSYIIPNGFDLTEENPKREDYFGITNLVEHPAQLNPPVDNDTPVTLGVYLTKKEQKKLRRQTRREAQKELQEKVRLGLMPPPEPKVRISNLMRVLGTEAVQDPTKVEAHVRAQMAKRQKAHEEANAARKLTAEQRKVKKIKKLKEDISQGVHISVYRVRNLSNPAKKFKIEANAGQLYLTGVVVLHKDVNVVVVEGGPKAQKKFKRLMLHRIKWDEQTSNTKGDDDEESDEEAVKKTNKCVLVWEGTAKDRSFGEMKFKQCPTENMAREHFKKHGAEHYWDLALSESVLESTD
Sequence of UniProt P06454 (P06454 whole entry, looked up): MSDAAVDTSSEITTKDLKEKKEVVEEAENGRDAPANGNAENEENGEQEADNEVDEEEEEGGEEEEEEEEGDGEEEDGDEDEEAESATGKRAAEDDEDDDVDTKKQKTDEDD
Sequence of UniProt O60678 (O60678 whole entry, looked up): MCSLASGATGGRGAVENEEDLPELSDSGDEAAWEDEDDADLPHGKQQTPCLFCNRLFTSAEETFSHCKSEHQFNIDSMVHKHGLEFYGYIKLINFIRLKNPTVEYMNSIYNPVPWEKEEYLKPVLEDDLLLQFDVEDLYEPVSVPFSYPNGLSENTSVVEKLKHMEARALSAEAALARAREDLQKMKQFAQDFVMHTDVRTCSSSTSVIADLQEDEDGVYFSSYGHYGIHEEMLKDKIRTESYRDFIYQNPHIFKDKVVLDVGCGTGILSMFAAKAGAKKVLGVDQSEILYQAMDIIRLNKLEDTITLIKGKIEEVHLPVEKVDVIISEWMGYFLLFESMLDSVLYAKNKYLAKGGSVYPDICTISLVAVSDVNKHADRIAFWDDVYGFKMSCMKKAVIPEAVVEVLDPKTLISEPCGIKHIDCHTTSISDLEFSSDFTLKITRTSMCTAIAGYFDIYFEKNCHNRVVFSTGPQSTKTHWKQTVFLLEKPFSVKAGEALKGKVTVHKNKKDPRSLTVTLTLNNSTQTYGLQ
Sequence of UniProt P42785 (P42785 whole entry, looked up): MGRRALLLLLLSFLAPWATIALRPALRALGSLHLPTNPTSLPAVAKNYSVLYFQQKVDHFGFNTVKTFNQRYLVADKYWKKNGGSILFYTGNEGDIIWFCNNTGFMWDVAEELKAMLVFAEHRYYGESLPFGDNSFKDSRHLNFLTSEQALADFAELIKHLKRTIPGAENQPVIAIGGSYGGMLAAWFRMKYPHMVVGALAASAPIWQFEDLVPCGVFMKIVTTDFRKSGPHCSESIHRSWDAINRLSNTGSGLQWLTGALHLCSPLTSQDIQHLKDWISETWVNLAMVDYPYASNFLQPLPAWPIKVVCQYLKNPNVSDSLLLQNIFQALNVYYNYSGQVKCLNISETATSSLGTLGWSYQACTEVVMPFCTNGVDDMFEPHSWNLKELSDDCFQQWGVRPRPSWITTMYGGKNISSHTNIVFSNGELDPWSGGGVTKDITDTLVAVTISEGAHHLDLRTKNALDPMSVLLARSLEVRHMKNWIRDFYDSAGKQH
Sequence of UniProt O00233 (O00233 whole entry, looked up): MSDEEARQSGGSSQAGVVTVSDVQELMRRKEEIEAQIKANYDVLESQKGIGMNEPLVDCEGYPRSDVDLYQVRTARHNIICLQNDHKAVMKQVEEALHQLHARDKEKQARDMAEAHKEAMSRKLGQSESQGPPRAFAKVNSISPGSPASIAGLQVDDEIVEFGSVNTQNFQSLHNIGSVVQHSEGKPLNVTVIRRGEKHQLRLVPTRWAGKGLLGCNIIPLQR
Sequence of UniProt Q9NP80 (Q9NP80 whole entry, looked up): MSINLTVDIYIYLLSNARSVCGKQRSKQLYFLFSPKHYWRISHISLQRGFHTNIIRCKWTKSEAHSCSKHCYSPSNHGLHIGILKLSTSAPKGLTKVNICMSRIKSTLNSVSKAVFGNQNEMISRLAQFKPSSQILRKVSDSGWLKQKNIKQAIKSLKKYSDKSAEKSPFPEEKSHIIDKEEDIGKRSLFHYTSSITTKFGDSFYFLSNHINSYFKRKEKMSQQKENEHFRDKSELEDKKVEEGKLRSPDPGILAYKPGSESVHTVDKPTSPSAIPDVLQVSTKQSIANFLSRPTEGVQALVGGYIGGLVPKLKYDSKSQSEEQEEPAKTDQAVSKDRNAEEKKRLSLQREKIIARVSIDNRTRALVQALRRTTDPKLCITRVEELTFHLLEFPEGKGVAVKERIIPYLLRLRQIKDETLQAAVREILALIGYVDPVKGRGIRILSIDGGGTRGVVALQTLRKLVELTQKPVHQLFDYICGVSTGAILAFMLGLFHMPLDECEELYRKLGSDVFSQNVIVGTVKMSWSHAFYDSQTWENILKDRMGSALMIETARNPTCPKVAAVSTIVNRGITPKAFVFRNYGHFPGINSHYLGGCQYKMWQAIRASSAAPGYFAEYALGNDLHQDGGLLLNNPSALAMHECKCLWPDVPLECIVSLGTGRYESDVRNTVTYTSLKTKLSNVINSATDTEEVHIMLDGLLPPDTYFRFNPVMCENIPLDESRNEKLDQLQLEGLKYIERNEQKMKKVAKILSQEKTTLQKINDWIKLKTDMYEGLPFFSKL
Sequence of UniProt O15067 (O15067 whole entry, looked up): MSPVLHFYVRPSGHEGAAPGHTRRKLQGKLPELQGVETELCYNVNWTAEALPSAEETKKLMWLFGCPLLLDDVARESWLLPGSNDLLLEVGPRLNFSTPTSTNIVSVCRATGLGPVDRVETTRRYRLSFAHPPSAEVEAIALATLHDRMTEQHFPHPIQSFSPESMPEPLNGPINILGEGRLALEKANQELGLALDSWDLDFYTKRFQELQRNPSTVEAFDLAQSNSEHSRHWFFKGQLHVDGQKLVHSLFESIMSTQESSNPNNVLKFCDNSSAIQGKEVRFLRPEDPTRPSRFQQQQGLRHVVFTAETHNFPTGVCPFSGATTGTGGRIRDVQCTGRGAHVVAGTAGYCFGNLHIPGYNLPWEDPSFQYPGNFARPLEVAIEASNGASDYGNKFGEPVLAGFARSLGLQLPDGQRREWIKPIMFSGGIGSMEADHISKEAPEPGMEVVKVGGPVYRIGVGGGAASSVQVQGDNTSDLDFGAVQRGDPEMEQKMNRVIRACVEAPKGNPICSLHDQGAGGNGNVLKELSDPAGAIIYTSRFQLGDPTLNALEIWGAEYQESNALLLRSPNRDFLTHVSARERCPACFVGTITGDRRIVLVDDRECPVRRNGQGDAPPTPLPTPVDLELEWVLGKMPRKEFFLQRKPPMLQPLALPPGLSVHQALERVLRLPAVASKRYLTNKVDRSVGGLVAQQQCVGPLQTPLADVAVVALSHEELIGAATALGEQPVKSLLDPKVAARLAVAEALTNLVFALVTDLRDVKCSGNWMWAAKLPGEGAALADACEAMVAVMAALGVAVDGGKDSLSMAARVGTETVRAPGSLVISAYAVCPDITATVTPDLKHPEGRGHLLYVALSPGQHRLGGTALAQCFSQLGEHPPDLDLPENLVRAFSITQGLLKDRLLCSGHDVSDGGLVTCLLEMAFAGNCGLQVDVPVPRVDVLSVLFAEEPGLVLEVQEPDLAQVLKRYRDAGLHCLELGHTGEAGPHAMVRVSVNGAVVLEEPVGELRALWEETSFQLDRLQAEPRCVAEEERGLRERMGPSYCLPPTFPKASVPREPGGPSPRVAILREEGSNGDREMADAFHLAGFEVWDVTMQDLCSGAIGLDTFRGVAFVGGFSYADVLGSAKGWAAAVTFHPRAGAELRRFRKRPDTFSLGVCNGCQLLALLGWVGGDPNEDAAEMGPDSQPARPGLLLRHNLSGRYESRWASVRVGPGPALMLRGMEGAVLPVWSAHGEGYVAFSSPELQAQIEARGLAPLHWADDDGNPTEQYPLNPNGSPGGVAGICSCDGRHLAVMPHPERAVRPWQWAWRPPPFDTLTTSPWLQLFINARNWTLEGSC
Sequence of UniProt Q8N4L2 (Q8N4L2 whole entry, looked up): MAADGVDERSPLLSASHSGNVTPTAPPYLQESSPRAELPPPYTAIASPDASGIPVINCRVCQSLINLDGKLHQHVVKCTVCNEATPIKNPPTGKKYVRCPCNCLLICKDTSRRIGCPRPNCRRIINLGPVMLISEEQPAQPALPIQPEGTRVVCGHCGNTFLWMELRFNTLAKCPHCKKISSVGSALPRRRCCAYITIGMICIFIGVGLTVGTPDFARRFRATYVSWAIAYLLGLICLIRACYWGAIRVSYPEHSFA

Target | log2 fold change [1] | log2 fold change (volasertib) | log2 fold change [2] | log2 fold change (epoxomicin) | log2 fold change [3] | log2 fold change [4] | log2 fold change [5] | log2 fold change (rosiglitazone) | log2 fold change [6] | log2 fold change [7] | log2 fold change (saracatinib) | log2 fold change (sotrastaurin) | log2 fold change (alvocidib) | log2 fold change (Tubastatin A) | log2 fold change [8] | log2 fold change (defactinib) | log2 fold change (rucaparib) | log2 fold change [9] | log2 fold change (encorafenib) | log2 fold change [10]
PTMA (UniProt P06454) | -0.167 (inactive) | 0.112 (inactive) | -0.064 (inactive) | 0.2 (inactive) | 0.017 (inactive) | -0.009 (inactive) | -0.01 (inactive) | -0.032 (inactive) | -0.027 (inactive) | -0.052 (inactive) | 0.016 (inactive) | -0.026 (inactive) | -0.034 (inactive) | 0.098 (inactive) | -0.07 (inactive) | -0.108 (inactive) | 0.02 (inactive) | 0.01 (inactive) | -0.05 (inactive) | -0.059 (inactive)
PSMD9 (UniProt O00233) | -0.011 (inactive) | 0.086 (inactive) | 0.004 (inactive) | -0.04 (inactive) | -0.009 (inactive) | -0.137 (inactive) | -0.01 (inactive) | 0.002 (inactive) | -0.034 (inactive) | 0.127 (inactive) | -0.022 (inactive) | 0.001 (inactive) | -0.012 (inactive) | 0.002 (inactive) | -0.016 (inactive) | -0.034 (inactive) | -0.004 (inactive) | -0.031 (inactive) | -0.023 (inactive) | 0.005 (inactive)
PCYT1A (UniProt P49585) | -0.219 (inactive) | -0.332 (active) | 0.042 (inactive) | 0.028 (inactive) | -0.029 (inactive) | -0.019 (inactive) | 0.017 (inactive) | 0.008 (inactive) | -0.022 (inactive) | -0.111 (inactive) | -0.014 (inactive) | -0.105 (inactive) | -0.254 (inactive) | 0.013 (inactive) | 0.032 (inactive) | -0.186 (inactive) | -0.127 (inactive) | -0.097 (inactive) | -0.001 (inactive) | -0.02 (inactive)
PTGR2 (UniProt Q8N8N7) | 1.1 (active) | 1.27 (active) | 0.154 (inactive) | -0.006 (inactive) | 0.244 (inactive) | -0.117 (inactive) | 0.181 (inactive) | -0.009 (inactive) | 0.025 (inactive) | -0.278 (inactive) | 0.021 (inactive) | 0.009 (inactive) | 0.015 (inactive) | 0.046 (inactive) | -0.052 (inactive) | -0.025 (inactive) | 0.007 (inactive) | 0.136 (inactive) | -0.107 (inactive) | -0.043 (inactive)
PNPLA8 (UniProt Q9NP80) | -0.048 (inactive) | -0.184 (inactive) | -0.07 (inactive) | 0.112 (inactive) | -0.01 (inactive) | -0.07 (inactive) | 0.029 (inactive) | 0.069 (inactive) | 0.003 (inactive) | -0.262 (active) | 0.022 (inactive) | 0.052 (inactive) | 0.037 (inactive) | -0.009 (inactive) | -0.021 (inactive) | -0.051 (inactive) | 0.038 (inactive) | -0.016 (inactive) | 0.026 (inactive) | -0.01 (inactive)
PRMT3 (UniProt O60678) | -0.126 (inactive) | -0.411 (active) | 0.039 (inactive) | 0.033 (inactive) | 0.005 (inactive) | -0.093 (inactive) | 0.039 (inactive) | 0.077 (inactive) | -0.008 (inactive) | -0.953 (active) | 0.021 (inactive) | -0.046 (inactive) | 0 (inactive) | -0.017 (inactive) | 0.058 (inactive) | -0.005 (inactive) | 0.035 (inactive) | 0.011 (inactive) | 0.061 (inactive) | -0.064 (inactive)
PTPN23 (UniProt Q9H3S7) | -0.163 (inactive) | -0.453 (active) | 0.019 (inactive) | 0.013 (inactive) | -0.024 (inactive) | -0.006 (inactive) | 0.073 (inactive) | 0.017 (inactive) | 0.016 (inactive) | -0.106 (inactive) | -0.007 (inactive) | -0.13 (inactive) | -0.061 (inactive) | 0.112 (inactive) | 0.055 (inactive) | -0.169 (inactive) | 0.074 (inactive) | -0.055 (inactive) | 0.043 (inactive) | -0.023 (inactive)
PIP4P2 (UniProt Q8N4L2) | -0.092 (inactive) | -0.054 (inactive) | -0.07 (inactive) | -0.192 (inactive) | 0.053 (inactive) | 0.004 (inactive) | -0.018 (inactive) | 0.008 (inactive) | -0.016 (inactive) | -0.375 (active) | 0.056 (inactive) | -0.003 (inactive) | -0.048 (inactive) | 0.072 (inactive) | -0.007 (inactive) | 0.004 (inactive) | -0.003 (inactive) | -0.106 (inactive) | -0.04 (inactive) | 0.093 (inactive)
PKM (UniProt P14618) | 0.018 (inactive) | 0.037 (inactive) | -0.035 (inactive) | 0.001 (inactive) | -0.002 (inactive) | -0.007 (inactive) | -0.015 (inactive) | 0.015 (inactive) | 0.002 (inactive) | -0.017 (inactive) | 0.012 (inactive) | 0.024 (inactive) | 0 (inactive) | -0.004 (inactive) | -0.028 (inactive) | -0.01 (inactive) | -0.052 (inactive) | -0.007 (inactive) | -0.01 (inactive) | 0.011 (inactive)
PRCP (UniProt P42785) | -0.265 (active) | -0.291 (active) | -0.024 (inactive) | -0.002 (inactive) | 0.037 (inactive) | 0.008 (inactive) | 0.014 (inactive) | 0.019 (inactive) | 0.024 (inactive) | -0.389 (active) | 0.019 (inactive) | 0.054 (inactive) | 0.003 (inactive) | -0.01 (inactive) | 0.025 (inactive) | -0.009 (inactive) | 0.01 (inactive) | -0.035 (inactive) | 0.007 (inactive) | 0.05 (inactive)
POLR2M (UniProt P0CAP2) | 0.084 (inactive) | 0.026 (inactive) | 0.013 (inactive) | -0.018 (inactive) | -0.022 (inactive) | 0.034 (inactive) | 0.004 (inactive) | 0.045 (inactive) | -0.028 (inactive) | 0.037 (inactive) | 0.061 (inactive) | 0.019 (inactive) | 0.123 (inactive) | 0.005 (inactive) | -0.015 (inactive) | 0.041 (inactive) | 0.05 (inactive) | -0.021 (inactive) | 0.092 (inactive) | 0.017 (inactive)
PEX13 (UniProt Q92968) | -0.053 (inactive) | -0.049 (inactive) | -0.038 (inactive) | -0.009 (inactive) | 0.076 (inactive) | 0.047 (inactive) | 0.019 (inactive) | 0.021 (inactive) | 0.02 (inactive) | -0.378 (inactive) | -0.067 (inactive) | -0.083 (inactive) | 0.022 (inactive) | 0.061 (inactive) | -0.061 (inactive) | -0.011 (inactive) | -0.058 (inactive) | 0.008 (inactive) | 0.047 (inactive) | -0.087 (inactive)
PFAS (UniProt O15067) | -0.04 (inactive) | -0.124 (inactive) | 0.113 (inactive) | -0.016 (inactive) | -0.218 (inactive) | -0.069 (inactive) | 0.031 (inactive) | -0.003 (inactive) | -0.241 (inactive) | -0.001 (inactive) | -0.043 (inactive) | 0 (inactive) | -0.066 (inactive) | 0.046 (inactive) | -0.324 (active) | -0.029 (inactive) | 0 (inactive) | 0.251 (inactive) | 0.011 (inactive) | -0.075 (inactive)
PRPF3 (UniProt O43395) | -0.114 (inactive) | -0.34 (active) | 0.069 (inactive) | 0.069 (inactive) | -0.05 (inactive) | -0.062 (inactive) | 0.116 (inactive) | 0.059 (inactive) | 0.004 (inactive) | -0.17 (inactive) | -0.023 (inactive) | -0.114 (inactive) | 0.24 (inactive) | 0.07 (inactive) | -0.021 (inactive) | -0.239 (inactive) | -0.041 (inactive) | -0.001 (inactive) | 0.171 (inactive) | -0.025 (inactive)
POLR3B (UniProt Q9NW08) | 0.029 (inactive) | -0.44 (inactive) | 0.134 (inactive) | 0.07 (inactive) | -0.069 (inactive) | -0.028 (inactive) | 0.075 (inactive) | 0.035 (inactive) | 0.105 (inactive) | -0.058 (inactive) | -0.056 (inactive) | -0.129 (inactive) | -0.074 (inactive) | -0.045 (inactive) | -0.004 (inactive) | -0.03 (inactive) | -0.032 (inactive) | -0.047 (inactive) | 0.039 (inactive) | -0.028 (inactive)
PEF1 (UniProt Q9UBV8) | -0.144 (inactive) | -0.329 (active) | 0.035 (inactive) | 0.101 (inactive) | 0.045 (inactive) | 0.002 (inactive) | -0.061 (inactive) | -0.022 (inactive) | -0.005 (inactive) | 0.048 (inactive) | 0 (inactive) | 0.053 (inactive) | -0.006 (inactive) | -0.004 (inactive) | 0.049 (inactive) | -0.01 (inactive) | -0.019 (inactive) | -0.014 (inactive) | -0.025 (inactive) | -0.003 (inactive)
